aSyn 5UTR act: Activators via SNCA 5'UTR binding, MLPCN; activity score, % (tested at 7.5 µM), hits read low; alpha-synuclein 5'UTR reporter, activators screen; actives 7.1% (n = 300,000); in the data active means activity score below about -60%
Numbers stand for hits; . = inactive. These entries were drawn from the full list.

SMILES	aSyn 5UTR act
O=C(NC12CC3CC(CC(C3)C1)C2)c1ccc([N+](=O)[O-])o1	-200
O=C1C=C(N2CCOCC2)c2ccccc2C1=O	.
O=C(Nc1cccnc1)c1ccc(Oc2ccccc2)cc1	-70
COCc1cc(C)nc(SCC(=O)Nc2ccc3c(c2)OCO3)c1C#N	-70
O=C(c1cc(-c2cccs2)on1)N1CCCc2ccccc21	-79
COC(=O)c1sccc1-c1ccc(/C=N/OC(=O)c2ccccc2)o1	-69.0
CCN(CC)CCNc1cc(C)nc2c1C(=O)C(=O)C=C2N1CCCCC1	.
O=[N+]([O-])c1ccc(NCCOc2ccccc2Cl)nc1	-74.1
Cc1cc(Cl)ccc1OCC(=O)N1CCCCC1	-108
C/C(=N\NC(=O)c1ccc(Cn2cc(Br)cn2)o1)c1ccc(NC(=O)c2ccoc2C)cc1	-76.7
COc1ccc(NC(=O)O/N=C/c2ccccc2)cc1	-140
CCCn1nnc(NC(=O)c2sc3ccccc3c2Cl)n1	-104.1
Cc1nc(NC(=O)C2CC3CCCC(C2)C3=O)sc1C (stereo not given)	-80
CCC(=O)NC(c1ccccc1OC)c1ccc2cccnc2c1O (stereo not given)	.
COc1ccc2nc(/C=N/NC(=O)CCCCCNC(=O)OC(C)(C)C)ccc2c1	-70
CN(N=Nc1cccc([N+](=O)[O-])c1)c1ccccc1	-108
COc1cc(C)c(Cl)c(C)c1S(=O)(=O)NC1CC(C)(C)NC(C)(C)C1	-160
O=C(NC(=S)Nc1ccc(N2CCCCC2)cc1)c1ccco1	-181.6
CCCn1nnc(NC(=O)c2ccc3c(c2)OCO3)n1	-89.8
Cc1cccc(N=Nc2c(C)[nH]n(C(N)=S)c2=O)c1C	-199
O=C(c1cc(COc2ccc(F)cc2Cl)on1)N1CCCCCC1	-116
O=C(Cc1cccs1)NCc1ccc2c(c1)OCO2	-65
CCC(=O)c1ccc(SC(=O)N(C)C)cc1O	-68
O=C(/C=C/c1ccco1)Nc1nc(-c2ccccn2)cs1	-79
C/C(=N\NC(=O)c1c(Cl)cnn1C)c1ccc(NC(=O)c2ccc(Br)o2)cc1	-116.3
SMILES	aSyn 5UTR act
CC1CCCC(C)N1C(=O)C1CC(c2ccc(F)cc2)=NO1 (stereo not given)	-84
Cc1nc2nc(-c3ccccc3)nn2c(C)c1C	-104.8
COc1ccc(Cc2nc3ccc(C(=O)NCc4cc(C)no4)cc3o2)cc1	-103.8
N#Cc1c(N2CCOCC2)nsc1-c1ccccc1	-68
O=C(NNC1=C(C(=O)C(F)(F)F)CCC1)c1cccc(O)c1	-153
C/C(=N\Nc1ccccc1[N+](=O)[O-])c1ccc(N2CCOCC2)cc1	-82
CC(=O)CCSc1ncnc2sc(-c3ccccc3)cc12	-173.5
O=C(CC(=O)c1ccccc1)Nc1ccccc1	-110.3
Cc1ccc(/C=C/C(=O)NCc2cccs2)c(C)c1	-132
Cc1ccnc(SCC(=O)N2CCc3ccccc32)n1	-87
CC(=O)Cn1nnc2sc3c(c2c1=O)CCC(C(C)(C)C)C3 (stereo not given)	-113
Cc1c(O)ccc(/C=N/Nc2nc(-c3cccnc3)nc3ccccc23)c1O	-76.8
CCCCC(=O)N1CCN(c2nc3ccc(Br)cc3s2)CC1	-102
COc1ccc(OCC(=O)Nc2nc3ccccc3[nH]2)cc1	-123
O=C(Cc1ccccc1)Nc1nc(-c2cccs2)cs1	-136.1
CCS(=O)(=O)N1CCC(c2nc(-c3ccc(C)cc3)no2)CC1	-78
Cc1ccc(Cn2ccc(=O)c(OCc3ccccc3)c2C)cc1	-109.5
CCCCC(=O)N1CCN(c2nc3ccc(Cl)cc3s2)CC1	-148
O=C(NC(Nc1nc2ccc([N+](=O)[O-])cc2s1)(C(F)(F)F)C(F)(F)F)c1cccnc1	.
COc1cc(N)ccc1C(=O)O	-76.0
Cc1ccc(NC(=O)C2C3C=CC4(CN(Cc5cccnc5)C(=O)C24)O3)cc1 (stereo not given)	-80
COC(=O)c1ccc(-c2ccc(/C=N/NC(=O)CC3(C)OCCCO3)o2)cc1	-67
Cc1ccc2cc(CCNC(=O)c3ccco3)c(=O)[nH]c2c1C	-138
O=C1/C(=N\S(=O)(=O)c2cccs2)C([n+]2ccc(CCCc3ccccc3)cc2)=C([O-])c2ccccc21	.
COc1ccccc1OCCNC(=O)c1cc(F)c(F)cc1Cl	-76
SMILES	aSyn 5UTR act
CCn1c(O)c(C=Nc2ccccc2)sc1=S	-153
Cc1ccc(C(=O)Nc2nnc(SCC(=O)N3CCCc4ccccc43)s2)cc1	.
CC(/C=N/Nc1nc(C)cc(C)n1)=C\c1ccc(C(C)C)cc1	-153
O=C(COc1ccccc1)Nc1nnc(-c2ccc3c(c2)CCCC3)o1	-95
Cc1cccc(-n2ncc3c(NCCCn4ccnc4)ncnc32)c1	-129
O=C(/C=C/c1ccccc1Cl)Nc1ccc(Cl)cn1	-118
O=C(Nc1ccc(Br)cc1Cl)c1cnccn1	-70
CN(C)c1nc2ccc(OCCN3CCCCC3)cc2s1	-71
COc1ccc(-n2cc3ccc([N+](=O)[O-])cc3n2)cc1	-91
O=C(CSc1ccc(-c2ccccn2)nn1)c1ccccc1	-97
COc1cc2c(cc1OC)C(c1ccccc1)N(C(=O)c1cccc(S(C)(=O)=O)c1)CC2 (stereo not given)	-67.1
COc1ccc(NS(=O)(=O)c2ccc(SC)cc2)c(OC)c1	-66
CCC1(c2ccc(F)cc2)NC(=O)N(CC(=O)Nc2ccc(-c3nc4ccc(C)cc4s3)cc2)C1=O (stereo not given)	-201.5
O=C1c2ccccc2C(=O)N1CCN1CCc2ccccc21	-97
COc1ccc(Nc2nc(N)c(C(=O)c3ccc(F)cc3)s2)cc1	.
O=C(Nc1cccc(C(=O)O)c1)/C(=C\c1ccc2c(c1)OCO2)NC(=O)c1ccc(Br)o1	-67.9
COc1ccccc1Nc1ncnc2c1cnn2-c1cccc(C)c1	-84.4
O=C(Nc1cccc(Cl)c1Cl)c1ccc(-c2ccccc2)cc1	-159
Cc1cc(NC(=O)COc2cccc3cccnc23)no1	-96
Cc1ccccc1S(=O)(=O)Nc1nc2ccccc2nc1N1CCc2ccccc2C1	-108.3
CC1=C(CC(=O)c2ccc(Cl)cc2)C(=O)c2ccccc2C1=O	-70
COc1ccc(-c2cn3cc(C)ccc3n2)cc1F	.
CN(C)c1ccc(-c2nnc(-c3cccs3)o2)cc1	.
COc1cc(/C=C(\C#N)c2nc3ccccc3[nH]2)cc(OC)c1O	-99
COC(=O)c1ccc(NC(=O)CNc2ccccc2)cc1	-99
SMILES	aSyn 5UTR act
O=C(Cc1cccs1)Nc1nnc(-c2ccc(F)cc2)s1	-76
O=C(Nc1ccc(Cl)cn1)c1ccc(Oc2ccccc2)cc1	-143
O=C(Nc1cccnc1Cl)c1cc(-c2ccc(F)cc2)on1	-74
CCC(=O)Nc1nc2ccccc2n1Cc1ccc(Cl)cc1	.
COc1ccc(N=c2scc(-c3ccc(OC)cc3)n2CCO)cc1	-66.2
COc1ccc(Nc2ccc([N+](=O)[O-])cn2)cc1	-120.4
CCOc1ccc(-c2ccc(SCC(=O)N3CCN(c4ccccc4)CC3)nn2)cc1	-69
CCC(=O)NCCc1nc2cc(NC(=O)c3ccccc3Cl)ccc2n1C	-78
Cc1nc2ccc(NC(=O)c3cncc(Br)c3)cc2s1	-87
CC1CCCCN1C(=O)CSc1nc2ncccc2[nH]1 (stereo not given)	-75
O=C(CSc1nnc(-c2ccc(O)cc2)o1)Nc1ccccc1	-100
COC(=O)c1ccc2c(c1)C(C)(C)C(/C=C/c1ccc(OC)c(OC)c1OC)=[N+]2C	.
CCN(C(=O)c1cc2ccccc2oc1=O)c1ccccc1	-123.8
CC(=O)Nc1cccc(OCC(=O)Nc2ccccc2)c1	-114
COc1ccc(C(=O)Nc2nc3ccccc3s2)c(OC)c1	.
